Measured values as given in PubChem BioAssay (NCATS).
Results filed as inconclusive are left out. Calls of active or inactive are those of the source. The call rests on the fitted dose curve; in most records, active means well fitted cell-killing curve with a large enough effect; inconclusive means small, poorly fitted or top-dose-only effect, or effect the other way; inactive means no such curve, though single readings can be large or run the other way.

Experiments:
[1] = Quantitative High-Throughput drug screen in 47 multiple myeloma cell lines against the NCATS MIPE library collection: KMS28PE_JCRB cell viability assay (AID 1918983); further: nearly all actives have a fitted effect of over 35% in size
Summary of the method: (§1)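 MIPE 4.0 approved/investigational drugs; 500 cells/well; 48 h 37 °C humidified 5% CO2; CTG luminescence readout; DMSO = 100%, media = 0% viability.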

[2] = Quantitative High-Throughput drug screen in 47 multiple myeloma cell lines against the NCATS MIPE library collection: L363_DSMZ cell viability assay (AID 1918984); further: nearly all actives have a fitted effect of over 40% in size
Summary of the method: as §1

[3] = Quantitative High-Throughput drug screen in 47 multiple myeloma cell lines against the NCATS MIPE library collection: KMS34_JCRB cell viability assay (AID 1918985); further: nearly all actives have a fitted effect of over 40% in size
Summary of the method: as §1

[4] = Quantitative High-Throughput drug screen in 47 multiple myeloma cell lines against the NCATS MIPE library collection: OCIMY5_PLB cell viability assay (AID 1918988); further: nearly all actives have a fitted effect of over 65% in size
Summary of the method: as §1

[5] = Quantitative High-Throughput drug screen in 47 multiple myeloma cell lines against the NCATS MIPE library collection: OPM1_PLB cell viability assay (AID 1918989); further: nearly all actives have a fitted effect of over 40% in size
Summary of the method: as §1

[6] = Quantitative High-Throughput drug screen in 47 multiple myeloma cell lines against the NCATS MIPE library collection: SKMM1_PLB cell viability assay (AID 1919863); conditions: SKMM1 myeloma viability, CellTiter-Glo ATP, 48 h; viability: stronger effect = lower value; further: nearly all actives have a fitted effect of over 35% in size
Summary of the method: as §1

[7] = Quantitative High-Throughput drug screen in 47 multiple myeloma cell lines against the NCATS MIPE library collection: U266_ATCC cell viability assay (AID 1919864); further: nearly all actives have a fitted effect of over 35% in size
Summary of the method: as §1

[8] = Quantitative High-Throughput drug screen in 47 multiple myeloma cell lines against the NCATS MIPE library collection: XG1_PLB cell viability assay (AID 1919866); further: nearly all actives have a fitted effect of over 35% in size
Summary of the method: as §1

[9] = Quantitative High-Throughput drug screen in 47 multiple myeloma cell lines against the NCATS MIPE library collection: VP6_DJ cell viability assay (AID 1919867); further: nearly all actives have a fitted effect of over 40% in size
Summary of the method: as §1

[10] = Quantitative High-Throughput drug screen in 47 multiple myeloma cell lines against the NCATS MIPE library collection: PE2_PLB cell viability assay (AID 1919869); further: nearly all actives have a fitted effect of over 35% in size
Summary of the method: as §1

[11] = Quantitative High-Throughput drug screen in 47 multiple myeloma cell lines against the NCATS MIPE library collection: PCM6_Riken cell viability assay (AID 1919870); further: nearly all actives have a fitted effect of over 30% in size
Summary of the method: as §1

[12] = Quantitative High-Throughput drug screen in 47 multiple myeloma cell lines against the NCATS MIPE library collection: KMS11_JCRBsus cell viability assay (AID 1919873); further: nearly all actives have a fitted effect of over 50% in size
Summary of the method: as §1

[13] = Quantitative High-Throughput drug screen in 47 multiple myeloma cell lines against the NCATS MIPE library collection: KMS28BM_JCRB cell viability assay (AID 1919874); further: nearly all actives have a fitted effect of over 35% in size
Summary of the method: as §1

[14] = Quantitative High-Throughput drug screen in 47 multiple myeloma cell lines against the NCATS MIPE library collection: OCIMY7_PLB cell viability assay (AID 1918987); conditions: OCI-MY7 myeloma viability, CellTiter-Glo ATP, 48 h; viability (% of DMSO): at 45.8 µM (top of the series); further: nearly all actives have a fitted effect of over 65% in size
Summary of the method: as §1

[15] = Quantitative High-Throughput drug screen in 47 multiple myeloma cell lines against the NCATS MIPE library collection: XG6_PLB cell viability assay (AID 1919865); further: nearly all actives have a fitted effect of over 40% in size
Summary of the method: as §1

[16] = Quantitative High-Throughput drug screen in 47 multiple myeloma cell lines against the NCATS MIPE library collection: UTMC2_PLB cell viability assay (AID 1919868); conditions: CellTiter-Glo ATP luminescence, 48 h; viability (% of DMSO control): at 45.8 µM (top of the series); further: nearly all actives have a fitted effect of over 55% in size
Summary of the method: as §1

[17] = Quantitative High-Throughput drug screen in 47 multiple myeloma cell lines against the NCATS MIPE library collection: OPM2_DSMZ cell viability assay (AID 1919872); further: nearly all actives have a fitted effect of over 30% in size
Summary of the method: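 Viability readout: CellTiter-Glo luminescence following 5 min room-temperature incubation with reagent. Prior exposure: 48 h, 37C, humidified 5% CO2, 500 cells per well.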

[18] = Quantitative High-Throughput drug screen in 47 multiple myeloma cell lines against the NCATS MIPE library collection: RPMI8226_ATCC cell viability assay (AID 1919871); further: nearly all actives have a fitted effect of over 30% in size
Summary of the method: as §1

Measured: Potency
Potency means the concentration at half of the fitted maximal effect.

CCCCCCCCCCCC(CC1OC(=O)C1CCCCCC)OC(=O)C(CC(C)C)NC=O (configuration not stated)
inactive: [2] | [3] | [5] | [7] | [8] | [10] | [12] | [13]
active: [1] 26400 nM | [4] 18700 nM | [6] 16600 nM | [9] 7430 nM | [11] 4690 nM

CCc1c(O)cc(O)c(C(=O)c2ccc(OCCN3CCOCC3)c(OC)c2)c1CC(=O)N(CCOC)CCOC
active: [1] 1180 nM | [3] 1660 nM | [14] 3320 nM | [4] 469 nM | [5] 662 nM | [6] 1320 nM | [7] 1050 nM | [15] 1480 nM | [8] 1180 nM | [9] 1180 nM | [16] 935 nM | [10] 833 nM | [11] 1320 nM | [17] 1050 nM | [12] 935 nM | [13] 1320 nM

O=C(O)C=Cc1ccc(Cn2ccnc2)cc1
inactive: [1] | [3] | [5] | [7] | [15] | [8] | [9] | [16] | [10] | [11] | [17] | [13]

CC(C)(C)c1nc2c3cc[nH]c(=O)c3c3cc(F)ccc3c2[nH]1
active: [1] 6620 nM | [3] 1660 nM | [14] 332 nM | [4] 1870 nM | [5] 743 nM | [6] 935 nM | [7] 1870 nM | [15] 1320 nM | [8] 743 nM | [16] 187 nM | [10] 833 nM | [11] 743 nM | [18] 2960 nM | [17] 1660 nM | [12] 662 nM | [13] 2090 nM

N#Cc1ccc(COC[C@H]2O[C@@H](n3c(NCc4ccc(Cl)c(Cl)c4)nc4c(N)ncnc43)[C@@H](O)[C@@H]2O)cc1
active: [1] 5900 nM | [3] 16600 nM | [4] 3720 nM | [5] 5260 nM | [6] 2960 nM | [7] 20900 nM | [15] 16600 nM | [8] 2640 nM | [16] 1320 nM | [11] 5260 nM | [18] 5260 nM | [12] 5260 nM | [13] 5900 nM

COc1cc2ncnc(Nc3cccc(Br)c3)c2cc1OC
inactive: [7]
active: [1] 2960 nM | [14] 37.2 nM | [4] 11.8 nM | [5] 7430 nM | [15] 11.8 nM | [8] 37.2 nM | [9] 743 nM

C=CC(=O)Nc1cccc(Nc2nc(NC3CCC(N(C)C)CC3)nc3c2ncn3C(C)C)c1 (configuration not stated)
active: [1] 469 nM | [3] 1050 nM | [14] 74.3 nM | [4] 52.6 nM | [5] 469 nM | [6] 935 nM | [7] 296 nM | [15] 16.6 nM | [8] 105 nM | [9] 235 nM | [16] 132 nM | [10] 209 nM | [11] 209 nM | [18] 1050 nM | [17] 1870 nM | [12] 372 nM | [13] 209 nM

COc1ccc(C[C@@H](C)[C@@H](C)Cc2ccc(OC)c(OC)c2)cc1OC
active: [2] 166 nM | [3] 132 nM | [14] 296 nM | [4] 469 nM | [5] 264 nM | [6] 372 nM | [7] 935 nM | [15] 264 nM | [8] 187 nM | [9] 833 nM | [16] 209 nM | [10] 332 nM | [11] 332 nM | [18] 1180 nM | [17] 469 nM | [12] 132 nM

C[C@@H]1[C@H](C)CC[C@]2(C(=O)O)CC[C@]3(C)C(=CC[C@@H]4[C@@]5(C)C[C@@H](O)[C@H](O)[C@@](C)(CO)[C@H]5CC[C@]43C)[C@@H]12
inactive: [1] | [3] | [4] | [5] | [15] | [8] | [9] | [16] | [11] | [17] | [13]

C[C@]12CCC(=O)C=C1[C@@H]1CC1[C@H]1[C@H]3[C@@H]4C[C@H]4[C@@]4(CCC(=O)O4)[C@@]3(C)CC[C@H]12 (some centres not stated)
inactive: [1] | [2] | [5] | [9] | [10] | [17]
active: [18] 18700 nM | [13] 11800 nM

C=C(C)[C@@H]1CC[C@]2(C)CC[C@]3(C)[C@H](CC[C@@H]4[C@@]5(C)CC[C@H](O)C(C)(C)[C@H]5CC[C@]43C)[C@@H]12
inactive: [1] | [3] | [4] | [5] | [15] | [8] | [9] | [16] | [10] | [17] | [12]

C[C@H](NC(=O)[C@@H](O)c1cc(F)cc(F)c1)C(=O)N[C@@H]1C(=O)N(C)c2ccccc2-c2ccccc21
active: [15] 11800 nM | [8] 16600 nM | [12] 1870 nM
inactive: [1] | [3] | [5] | [7] | [11] | [18] | [17] | [13]
